# An excerpt weighted towards active compounds, which were near 7.5% of everything screened.
# KinaseGlo FLuc = Counterscreen for Luciferase (Kinase-Glo TM) Inhibition; hit rate 0.28% among 200,000; Potency, µM (series often up to 38.3 µM), actives largely listed as inhibitors; Luciferin 4-monooxygenase (Photuris pensylvanica), Q27757; Kinase-Glo luciferase, ATP luminescence, 8 min; further: nearly all actives have a fitted effect of over 60% in size
#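 Compound is pinned into ATP-containing buffer (10 uM ATP, imidazole pH 7.2, 7 mM MgCl2). Kinase-Glo luciferase reagent is then added. Light output is recorded following an 8-min room-temperature incubation.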
# ELG1 genotox = qHTS screen for small molecules that induce genotoxicity in human embryonic kidney (HEK293T) cells expressing luciferase-tagged ELG1; HEK293T ELG1-luciferase reporter, luminescence, 16 h; Potency, µM (titrated, usually from 46 µM), usual class: activators; hit rate 1.3% among 330,000; further: nearly all actives have a fitted effect of over 60% in size
#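 Cells (2,000/well) expressing the ELG1-luciferase fusion are dosed by pin tool and kept 16 hr at 37 °C, 5% CO2. Signal comes from ONE-Glo luciferase reagent after 30 min at room temperature.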
# NPC1 promoter act = qHTS Assay for NPC1 Promoter Activators | Huh7 NPC1 promoter luciferase reporter, 24 h | Potency, µM (titrated, usually from 9.22 µM), hits mostly activators | hit rate 2.4% among 320,000 | AID 485313, 2010; further: nearly all actives have a fitted effect of over 60% in size
#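 Compounds in DMSO were transferred onto Huh7 NPC1-luciferase reporter cells pre-incubated 2 h; after 24 h at 37 °C, Amplite reagent was dispensed and luminescence recorded 10 min later.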
# FLuc modulator = qHTS profiling assay for firefly luciferase inhibitor/activator using purifed enzyme and Km concentrations of substrates (counterscreen for miR-21 project) | hit rate 6.9% among 360,000 | AID 588342, 2011 | purified FLuc, Km substrates, luminescence inhibition | Potency, µM (series often up to 57.5 µM), most hits filed as inhibitors | Luciferin 4-monooxygenase (Photinus pyralis), P08659; further: nearly all actives have a fitted effect of over 55% in size
# Target sequence (P08659 whole entry, looked up): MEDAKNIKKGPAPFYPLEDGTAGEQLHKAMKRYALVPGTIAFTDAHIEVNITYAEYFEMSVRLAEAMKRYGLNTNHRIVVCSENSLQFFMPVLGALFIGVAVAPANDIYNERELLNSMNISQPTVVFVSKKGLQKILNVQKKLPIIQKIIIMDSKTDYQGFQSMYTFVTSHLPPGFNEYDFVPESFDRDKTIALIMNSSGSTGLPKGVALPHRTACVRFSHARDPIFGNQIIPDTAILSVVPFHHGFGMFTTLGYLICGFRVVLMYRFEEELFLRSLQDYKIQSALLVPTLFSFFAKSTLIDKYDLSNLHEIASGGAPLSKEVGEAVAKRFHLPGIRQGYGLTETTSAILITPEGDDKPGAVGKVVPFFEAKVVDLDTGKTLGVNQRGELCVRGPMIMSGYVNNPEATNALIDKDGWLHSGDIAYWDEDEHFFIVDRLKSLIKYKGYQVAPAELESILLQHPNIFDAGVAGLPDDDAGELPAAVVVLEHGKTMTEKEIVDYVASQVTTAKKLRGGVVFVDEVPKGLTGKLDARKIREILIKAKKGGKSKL
#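 Purified P. pyralis luciferase, 10 nM final, with Km-level 10 uM D-luciferin and 10 uM ATP in 50 mM Tris acetate pH 7.5, 10 mM Mg acetate, 0.01% Tween-20, 0.05% BSA; 6-point qHTS titration about 60 µM downward; luminescence read.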
# Rab9 prom act = qHTS Assay for Rab9 Promoter Activators; Huh7 Rab9 promoter-luciferase reporter, luminescence, 24 h; hit rate 2.8% among 320,000; Potency, µM (doses to about 9.22 µM), actives largely listed as activators; further: nearly all actives have a fitted effect of over 60% in size
#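 Stable Rab9-luc Huh7, 1500 cells/well, 2 h settle; cmpd in DMSO, 24 h, 37 °C/5% CO2; luciferase reagent 10 min RT; luminescence.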
# SMN2 splice enh = qHTS Assay for Enhancers of SMN2 Splice Variant Expression; hit rate 2.8% among 210,000; HEK293 SMN2-luciferase splicing reporter, luminescence, 30-36 h; Potency, µM (highest dose often 46.1 µM), actives largely listed as activators; AID 1458, 2008; further: nearly all actives have a fitted effect of over 55% in size
#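 HEK293 cells carry an SMN2 minigene-luciferase reporter in which exon 7 inclusion puts luciferase in frame. Cells were seeded at 2000 cells/well, attached for 10-12 hours, then exposed to compounds for 30-36 hours at 37C before ONE-Glo luminescence.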
# A number is an active result; - = inactive; ? = inconclusive; . = no result shown. The call rests on the fitted dose curve; in most records, active means well fitted curve in the direction sought with a large enough effect; inconclusive means small, poorly fitted or top-dose-only effect, or another doubt; inactive means no such curve, though single readings can be large; an effect the other way counts as inactive or inconclusive.
SMILES,KinaseGlo FLuc,ELG1 genotox,NPC1 promoter act,FLuc modulator,Rab9 prom act,SMN2 splice enh
O=C(Nc1cccc(NC(=O)c2ccccc2Cl)c1)c1ccc([N+](=O)[O-])o1,.,-,-,21µM,-,.
COc1ccc(CCCC(=O)Nc2ccccc2F)cc1,-,?,-,13.5µM,?,-
COc1ccccc1NC(=O)C1CCN(C(=O)c2sc3nc[nH]c(=O)c3c2C)CC1,.,.,.,-,.,.
O=C(CSc1nnc2n1CCCCC2)Nc1ccc(N2CCOCC2)cc1,.,-,-,16.9µM,-,.
C=CCNC(=S)NC(=O)c1ccc(C)c(Br)c1,-,?,-,16.9µM,?,14.1µM
CC(C)c1ccc(/C=C/C(=O)N2CCOCC2)cc1,.,?,3.2µM,9.5µM,2.5µM,.
C[C@]12CCC(=O)C=C1CC[C@@H]1C2[C@@H](O)C[C@@]2(C)[C@H]1CC[C@]2(O)C(=O)CO (stereo partly specified),-,.,.,.,.,-
Nc1nc(CSc2ccccc2)nc(N2CCCCC2)n1,-,?,?,?,?,20µM
NC(=S)Nc1nc2ccccc2s1,-,-,-,?,-,-
CC(Oc1ccccc1)C(=O)Nc1cccc(-c2nc3ccccc3[nH]2)c1 (stereo unspecified),.,-,-,12µM,-,.
Cc1cc(C)cc(-n2ccn3c(CC(C)(C)CC(=O)O)nnc3c2=O)c1,.,.,.,-,.,-
N#C/C(=N\Nc1ccccc1F)C(=N)N1CCCCC1,-,20.6µM,3.16µM,12µM,1.58µM,11.2µM
